Screens deposited in PubChem by National Center for Advancing Translational Sciences (NCATS).
Many of the other results were omitted from the sample, so hits are more common in it than they were.
NS1 function inh: inhibitors of influenza NS1 protein function. Potency, µM (series often up to 46.1 µM), inactives show top-dose activity, positive = more growth. 270,000 compounds, 0.4% hits; calls by dose curve; also: potency is read from the fitted curve at half-maximal effect; actives are rising curves; nearly all actives have a fitted effect of over 50% in size
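Read-out: OD600 growth recovery of NS1-expressing budding yeast. Cells grown overnight at 30C in -URA glucose medium, washed, resuspended and diluted 1:100 in 2% galactose assay medium, pH 6.0. Same strain lacking NS1 served as positive control.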
Shiga inhibitor: Shiga toxin inhibition; Vero cells, Shiga toxin protein synthesis inhibition reporter; inhibition, % at 38.7 µM; 290,000 compounds, 9.2% hits; in the data active = inhibition mostly above about 28%, no sharp cut-off; inactive = mostly below about 43%; also: 0% is about no effect
AmpC detergent: AmpC beta-lactamase inhibition with detergent present. P00811. AmpC hydrolysis of nitrocefin, absorbance 480 nm, 0.01% Triton. Potency, µM (top dose mostly 114 µM), inactives show at the highest dose activity change, negative = inhibition, usual class: inhibitors. 370,000 compounds, 0.041% hits;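 also: potency is read from the fitted curve at half-maximal effect; 0% = no-compound wells and -100% = no-enzyme wells; nearly all actives have a fitted effect of over 25% in size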
Target sequence (P00811 whole entry, looked up): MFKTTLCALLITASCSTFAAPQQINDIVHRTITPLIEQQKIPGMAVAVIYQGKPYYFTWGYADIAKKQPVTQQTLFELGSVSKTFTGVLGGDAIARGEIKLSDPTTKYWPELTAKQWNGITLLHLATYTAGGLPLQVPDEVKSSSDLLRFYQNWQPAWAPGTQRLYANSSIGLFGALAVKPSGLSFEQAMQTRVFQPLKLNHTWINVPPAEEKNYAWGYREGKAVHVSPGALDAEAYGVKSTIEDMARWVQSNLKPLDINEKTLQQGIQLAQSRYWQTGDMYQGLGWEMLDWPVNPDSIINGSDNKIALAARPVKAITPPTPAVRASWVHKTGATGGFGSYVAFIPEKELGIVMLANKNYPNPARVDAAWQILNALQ
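AmpC (5.3 nM in the dispensed reagent) in 20 mM phosphate pH 7.0 with 0.01% (detergent screen) or 0.0001% Triton X-100 was preincubated with compounds for 15 min at room temperature. Nitrocefin was then added from an 800 uM solution, and hydrolysis was followed at 480 nm.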
Cycloheximide cs: affects cycloheximide protein synthesis inhibition readout, counter-screen. cell reporter, cycloheximide protein synthesis inhibition counterscreen. max response, %. 300,000 compounds, 12% hits. AID 2314; in the data active = max response mostly above about 13%, no sharp cut-off; inactive = mostly below about 14%; also: read at 38.3 µM for the half of the compounds with a filed dose; 0% is about no effect
AmpC no deterg: blocks E. coli AmpC beta-lactamase in detergent-free assay. 330,000 compounds, 0.52% hits. P00811. AmpC nitrocefin hydrolysis, absorbance 480 nm, 0.0001% Triton. Potency, µM (highest dose often 57.1 µM), for the others: top-dose activity change, negative = inhibition, most hits filed as inhibitors;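 also: potency is read from the fitted curve at half-maximal effect; plate controls were no compound for no effect and no enzyme for full effect; nearly all actives have a fitted effect of over 20% in size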
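20 mM phosphate pH 7.0 + 0.01% (detergent screen) or 0.0001% Triton X-100; 5.3 nM AmpC reagent; cpd preinc 15 min RT; nitrocefin (800 uM stock) to start; A480 q20 s × 4 min; Activity was normalised to no-enzyme and no-compound control wells.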
* hit, by the source's call; ? = inconclusive; nt = not tested or not shown; + = active, no number; [ ] = another dose, or the depositor's remark. Unless noted, calls follow the shape of the dose curve; as a rule, active = well fitted curve in the direction sought with a large enough effect; inconclusive = small, poorly fitted or top-dose-only effect, or another doubt; inactive = no such curve, though single readings can be large; an effect the other way counts as inactive or inconclusive.

SMILES	NS1 function inh	Shiga inhibitor	AmpC detergent	Cycloheximide cs	AmpC no deterg
O=C(Nc1ccc2c(c1)C(=O)N(C1CCCCC1)C2=O)C1CCCO1 (stereo not drawn)	-99%	17	-5%	9.6*	26%
COc1ccc(OC)c(NC(=O)CSc2nnc(C3CCCCC3)n2-c2ccccc2)c1	-4%	-4	3%	-3	50%
COc1ccc(Br)cc1S(=O)(=O)N1CCCc2ccccc21	-29%	36*	4%	20*	-8%
Cc1nn(C)cc1/C=N/NC(=S)Nc1ccc(Cl)cc1Cl	8%	+	-16%	12*	-5%
C=CCN1C(=O)C2(NNc3ccccc3O2)c2ccccc21 (stereo not drawn)	-48%	-20	-11%	6	-27%
CCOC(=O)[C@H]1[C@H]2COc3ccc(Cl)cc3[C@@H]2N2C(=O)CN(C)C(=O)[C@@]12C	nt	nt	0%	nt	36%
CC(C)(C)C1CCc2nc(NC(=O)Cc3ccc(Cl)cc3)sc2C1 (stereo not drawn)	nt	nt	-4%	nt	nt
CNC(=O)C1CCN(S(=O)(=O)c2c(C)noc2/C=C/c2ccc(C)cc2)CC1	7%	9	-7%	-3	-12%
CS(=O)(=O)Nc1ccc(C(=O)NCCC2=CCCCC2)cc1	3%	144*	-1%	55*	nt
O=C(CSc1n[nH]c(-c2ccc(S(=O)(=O)N3CCCCC3)cc2)n1)Nc1nccs1	-4%	-14	?	5	14µM*
O=C(O)Cc1coc2cc3c(cc12)CCC3	nt	-7	-13%	-1	-9%
Cc1ccccc1CC(=O)NCCN1CCCCC1	2%	-6	-1%	-3	3%
O=C(NCCc1cccc(Cl)c1)c1cccs1	-45%	101*	-2%	67*	-17%
CCCn1c(=O)c(C(=O)N/N=C/c2ccccc2F)c(O)c2ccccc21	-9%	30	-3%	13*	-11%
O=c1cc(-c2ccccc2F)oc2ccccc12	-7%	59*	-7%	28*	-16%
CC(=O)N1CC=CC1(CC(C)C)C(=O)NCCN1CCOCC1 (stereo not drawn)	-11%	55*	0%	34*	-10%
Cc1ccc(CNC(=O)Cc2noc3ccccc23)cc1	9%	51*	11%	33*	-14%
COc1ccc(/C=C/C(=O)Nc2cccnc2Cl)cc1	-3%	60*	-9%	42*	-23%
COc1ccc(C(Nc2ccccn2)c2c(NC(=O)c3ccco3)sc(C)c2C)cc1 (stereo not drawn)	11%	29	?	29*	-9%
Cc1cccc(NC(=O)Cn2c(=O)n(Cc3ccc4c(c3)OCO4)c(=O)c3ccccc32)c1	nt	nt	23%	nt	nt
Cc1c(-c2nc(-c3ccc(C(C)(C)C)cc3)no2)n(C)oc1=O	-6%	161*	3%	60*	-7%
Cc1ccc(N2CCN(/N=C/c3sccc3C)CC2)cc1	6%	10	-1%	12*	-14%
c1ccc2sc(Nc3nc4cc5c(cc4s3)OCO5)nc2c1	8%	117*	-8%	119*	1%
O=[N+]([O-])c1ccc(NCc2ccccc2N2CCC(CO)CC2)nc1	-3%	-14	2%	2	-23%
COc1cccc(-c2nc(-c3ccc(NC(=O)c4cccs4)cc3)no2)c1	-8%	64*	1%	56*	-12%
SMILES	NS1 function inh	Shiga inhibitor	AmpC detergent	Cycloheximide cs	AmpC no deterg
C#CCSc1nnc(-c2sc(-c3ccccc3)nc2C)n1C	-16%	18	-1%	18*	-14%
CC1CCCCC1NC(=O)COC(=O)c1c2c(nc3ccccc13)/C(=C/c1ccco1)CC2 (stereo not drawn)	24%	-13	?	10	16µM*
Cc1ccc2cc(C3CC(c4ccco4)=NN3S(=O)(=O)c3ccccc3)c(Cl)nc2c1 (stereo not drawn)	?	-4	?	15	1%
COc1ccc(C(=O)N2CCC(CCC(=O)Nc3cccc(C)c3)CC2)cc1	2%	11	-12%	13	44%
Cc1c(NC(=O)C(C)OC(=O)/C=C/c2ccccc2)c(=O)n(-c2ccccc2)n1C (stereo not drawn)	?	-31	2%	-6	-9%
O=C(Cn1nc(-c2ccc(Cl)cc2)ccc1=O)NCc1ccccc1Cl	nt	nt	4%	nt	nt
CCc1ccc(NC(=O)N2CCC(N3CCN(Cc4ccc(C)cc4)C(=O)C3=O)CC2)cc1	nt	nt	9%	nt	nt
CCOc1ccccc1NC(=O)c1nc2nc(C)cc(C(F)F)n2n1	nt	nt	5%	nt	nt
CS(=O)(=O)N1CCN(C(=O)c2ccc(Cl)s2)CC1	-2%	-12	?	-3	5%[2.29 µM]
CC(=O)c1sc(N/N=C/c2cccc(O)c2)nc1C	-4%	50*	2%	40*	-30%
CC#CCCc1nc2ccccc2c(=O)n1N	0%	12	-6%	-2	-9%
COc1ccc2oc(C(=O)OCC(=O)N3CCC(C)CC3)c(C)c2c1	-46%	-12	-14%	9	56%
COc1ccc(N2CCN(C(=O)c3nn(C)c4c3CSc3ccccc3-4)CC2)cc1	nt	nt	-4%	nt	nt
C=CCn1cc(/C=N/Nc2nc3ccccc3[nH]2)c2ccccc21	10%	74*	-9%	40*	-18%
O=C(Nc1ccc(F)cc1F)c1cccn(Cc2ccccc2)c1=O	nt	41	-15%	37	-7%
Clc1cccc(-c2nc3ccccn3c2Nc2ccc3c(c2)OCCO3)c1	nt	nt	0%	nt	nt
CCn1ccc(C(=O)Nc2ccc3c(c2)CCC3)n1	-29%	113*	1%	27	4%
Cc1ccc2[nH]c3c(N4CCCCCC4)ncnc3c2c1	-42%	65*	2%	18*	-53%
OC(c1nc2ccccc2[nH]1)C(O)c1nc2ccccc2[nH]1 (stereo not drawn)	10%	nt	-18%	21*	-20%
COc1c(C)cc(C(=O)C2CCCN(C(=O)c3cccc(-n4cccn4)c3)C2)cc1C (stereo not drawn)	-1%	19	-5%	13*	60%
COc1ccc(CCC(C)NC(=O)Cc2ccc(OC)c(OC)c2)c(OC)c1 (stereo not drawn)	-6%	6	-6%	4	43%
CCCCNC(=O)C1CCN(Cc2ccc(OCc3ccccc3)c(OC)c2)CC1	22%	44*	-2%	42*	35%
Cc1ccccc1[N+](=O)[O-]	nt	nt	-1%	nt	-6%
O=c1oc2ccccc2cc1-c1cn2cccnc2n1	-57%	103*	3%	57*	-17%
CCOc1nc(-c2ccccc2)ccc1-c1noc(-c2ccc(C)cc2)n1	nt	nt	19%	nt	nt
SMILES	NS1 function inh	Shiga inhibitor	AmpC detergent	Cycloheximide cs	AmpC no deterg
Cc1ccc(NC2Sc3ccccc3NC2=O)cc1Cl (stereo not drawn)	5%	26	12%	13*	-38%
COc1cc(NS(=O)(=O)c2ccc(NC(=S)NC(=O)C3CCCC3)cc2)nc(OC)n1	13%	3	-1%	1	16µM*
NC(=O)C1O[C@@H](O)[C@H](O)[C@@H](O)[C@H]1O (stereo partly drawn)	nt	-6	nt	-6	nt
O=C(O)c1cccc(NC(=S)NC(=O)c2ccc(-c3ccc(Cl)cc3)o2)c1	nt	100*	6%	21	-20%
COc1ccc(NC(=O)COC(=O)CNS(=O)(=O)c2ccccc2)cc1OC	nt	1	-2%	1	-30%
CC(=O)Nc1ccc2c(c1)C(=O)N(c1cccc(C)c1)C2=O	?	14	0%	7	-3%
O=C1C(=O)N(C2CCN(C(=O)c3cccc(Cl)c3)CC2)CCN1Cc1ccc(F)cc1	nt	nt	-1%	nt	nt
COc1cccc(C2=NNC(=NCc3ccccc3)SC2)c1	nt	47*	?	41*	-30%[11.4 µM]
